# Screens from PubChem BioAssay.
# Beta apoptosis – blocks beta cell apoptosis | AID 435005 | protection from apoptosis, % (test concentration not listed) | INS-1E cytokine-induced death, ATP luminescence, 48 h; percent of positive-control rescue, neutral wells zero | 300,000 compounds, 0.8% hits;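 active means Every replicate reaches about 75%, or at least half do and their mean reaches it too, limit read from the data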;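 further: 0% = cytokine-treated negative control wells and 100% = positive control rescue; higher means more ATP so stronger rescue from cytokine killing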
# CSC inhib – blocks cancer stem cells. cancer stem cell-like cells viability, luminescence. inhibition, % at 7.5 µM. 300,000 compounds, 1.1% hits. AID 2717; in the data active means inhibition above about 75%; tested in HMLE shEcad cells
# Gli-Sufu antag – antagonists of Gli-Sufu signaling; AID 588413; Sufu-KO-LIGHT fibroblasts, Gli luciferase reporter luminescence; 340,000 compounds, 0.74% hits; inhibition, % at 5 µM;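 active means inhibition above about 55%, limit read from the data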;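 further: 0% = DMSO-treated cells and 100% = wells with medium but no cells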
# Mdm2-MdmX inh – disrupts the human Mdm2-MdmX interaction; SaOS-2 split-luciferase Mdm2/MdmX complementation, luminescence; inhibition, % at 8 µM; O15151+Q00987; AID 485346; 330,000 compounds, 3% hits;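 active means inhibition of at least 50% at 8 µM in the primary screen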
# MPTP inh – blocks calcium-induced mitochondrial swelling; AID 602449; isolated mouse mitochondria, Ca2+ swelling absorbance, 30 min; inhibition, % at 10 µM; 360,000 compounds, 1.4% hits;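 active means inhibition of 50% or more, scaled per plate between neutral and stimulator controls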;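 further: 0% = DMSO wells given calcium and 100% = 1 mM EGTA wells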
# GRIN3A LBD mod – modulators (binders) of human NR3A ligand-binding domain; AID 1259313; 340,000 compounds, 2.5% hits; NR3A LBD differential scanning fluorimetry, Tm shift; 0% = protein alone, 100% = glycine-bound protein; Tm shift relative to glycine control, % at 25 µM;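 active means melting temperature shift of at least 10% of the positive control shift, at one fixed dose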
# Gli-Sufu confirm – confirmation of Gli-SUFU pathway antagonists | shares compounds with Gli-Sufu antag | Sufu-KO-LIGHT cells, Gli luciferase reporter, luminescence | inhibition, % at 5 µM | 2,500 compounds, 40% hits | AID 602428;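 active means mean inhibition at 5 µM reaching about 45%, limit read from the data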;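 further: plate controls were DMSO-treated cells for no effect and wells lacking cells for full effect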
# Gli cytotox – cytotoxic in Gli-SUFU antagonist counter-screen | 2,500 compounds, 32% hits | Sufu-KO-LIGHT cells cytotoxicity, ATP luminescence | cytotoxicity, % at 5 µM | shares compounds with Gli-Sufu antag;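 active means mean cytotoxicity at 5 µM above about 25%, limit read from the data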;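 further: cells exposed to compound overnight for roughly 16 to 18 hours; plate controls were DMSO wells with cells for no effect and medium without cells for full effect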
# Wnt3a cs – counter-screen for Gli-SUFU antagonists: Wnt3a reporter inhibition. shares compounds with Gli-Sufu antag. Wnt-LIGHT cells, Wnt3a-driven luciferase reporter, luminescence. inhibition, % at 6.25 µM. 2,500 compounds, 20% hits. AID 651995;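 active means mean inhibition above about 25%, limit read from the data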
# Active calls of the source: *; x = not tested or not shown. Most compounds without a hit are left out; they make up all but 6.6% or so of the library.
SMILES,Beta apoptosis,CSC inhib,Gli-Sufu antag,Mdm2-MdmX inh,MPTP inh,GRIN3A LBD mod,Gli-Sufu confirm,Gli cytotox,Wnt3a cs
COc1ccc(/C=C(\C#N)C(=O)OCC(=O)NCc2ccc(Cl)cc2)cc1,x,0,x,4,x,x,x,x,x
CCCCCCc1nc(C(N)=O)c2[nH]c(=O)n(-c3ccc(OCC)cc3)c2n1,0,-23,11,35,1,-2,x,x,x
COCCOc1nc2c(c(=O)n(C)c(=O)n2C)n1Cc1cccc(OC)c1,x,22,52,3,27,0,44,21,23
COc1ccc(C2=NN(c3nc(-c4ccc(CNC(C)=O)cc4)cs3)C(c3ccco3)C2)cc1 (centres undefined),-3,-4,0,42,-3,-3,x,x,x
CN(C)C1CN(Cc2cn(Cc3ccc(C(F)(F)F)cc3)nn2)S(=O)(=O)C1 (centres undefined),x,x,x,x,0,x,x,x,x
CC1=NN(c2ccccc2)C(=O)/C1=C\N1CC(C)OC(C)C1 (centres undefined),2,0,98*,12,-2,0,24,9,5
CCN(CC)CC(O)Cn1c(C)c(-c2ccccc2)c2cc([N+](=O)[O-])ccc21 (centres undefined),1,21,19,35,-1,-6,x,x,x
CCN(CC)S(=O)(=O)c1cccc(NC(=O)CC2CCCC2)c1,0,-4,57*,0,1,-2,22,10,-8
CCOc1ccc(NC(=O)CCNC(=O)C2CCN(S(=O)(=O)c3ccccc3)CC2)cc1,x,-24,57*,3,-1,3,14,26*,-26
FC(F)(F)c1ccccc1Cc1c(-c2cccc(Br)c2)nc2c3ccccc3ccn12,x,x,x,x,2,x,x,x,x
COc1ccc(OCCC(=O)NCCN2CCOCC2)cc1,2,13,55,22,0,-2,21,16,-16
O=C(Cn1ccc2cc(S(=O)(=O)N3CCCC3)ccc21)NCCc1ccccc1,2,-2,57*,13,-1,0,26,6,-17
CC(C)(C)c1ccc(C(=O)N2CCC2(C)C(=O)Nc2cccc3ncccc23)cc1 (centres undefined),x,x,x,x,-1,x,x,x,x
CNC(=S)N(CCc1ccc(S(N)(=O)=O)cc1)C1CC(=O)N(c2ccccc2F)C1=O (centres undefined),-2,5,4,10,-2,-1,x,x,x
Cc1csc(-c2cccnc2)n1,-3,9,99*,22,0,3,14,-6,16
CN1CCCN(Cc2ccccc2C(F)(F)F)CC1,0,10,94*,3,1,0,23,24,-19
CCOc1ccc(S(=O)(=O)Nc2cc(S(=O)(=O)N3CCOCC3)ccc2OC)cc1,0,-11,-5,-24,0,9,x,x,x
CCC[N+]1(CC#CCC(c2ccccc2)c2ccccc2)CCCCC1,105*,34,84*,49,-2,0,88*,49*,36*
CN(C)c1ccc(CC(=O)N2CCCC(c3cc(C(=O)Nc4ccc(C(C)(C)C)cc4)no3)C2)cc1 (centres undefined),x,x,x,x,26,x,x,x,x
COc1cc(/C=C2/NC(=O)N(Cc3ccccc3F)C2=O)ccc1O,-4,10,71*,3,1,-1,54*,22,37*
Cc1csc(N2CCCC2c2nc3cc(C(F)(F)F)ccc3n2CCOCCO)n1 (centres undefined),-3,-6,85*,8,0,-3,18,-1,-72
COc1ccc(COC(=O)N/N=C(\C)CC(=O)Nc2c(C)cc(C)cc2C)cc1,-6,-8,99*,27,1,1,15,23,-24
c1ccc(-c2noc(CN3CCCC(OCc4ccccn4)C3)n2)cc1 (centres undefined),-1,0,2,18,1,0,x,x,x
Cc1cc2cc(CNC(=O)c3ccc(C)c([N+](=O)[O-])c3)ccc2[nH]1,12,-3,58*,-8,0,0,29,26*,-62
CC(=Nc1ccc(C)cc1)c1sc2ccccc2c1O,9,29,61*,-101,0,4,-84,54*,28*
SMILES,Beta apoptosis,CSC inhib,Gli-Sufu antag,Mdm2-MdmX inh,MPTP inh,GRIN3A LBD mod,Gli-Sufu confirm,Gli cytotox,Wnt3a cs
COc1ccc(C2CC(c3cccs3)=NN2C(=O)CSc2nc(=O)n3ccccc3n2)cc1 (centres undefined),-3,-2,80*,22,-1,-2,29,26*,67*
Cn1c(CNC(=O)CNS(=O)(=O)c2ccc(Cl)cc2)cc(=O)n(C)c1=O,-1,0,-5,18,1,0,x,x,x
COc1cc2c(-c3ccc4[nH]ccc4c3)c(-c3ccc(C#N)cc3)oc(=O)c2cc1OC,36,38,14,43,0,-8,x,x,x
CCOC(=O)CSc1nc(C)c(C(C)=O)cc1C(N)=O,-3,-10,-2,6,-1,0,x,x,x
Cc1ccc(S(=O)(=O)NCc2ccccn2)c(C)c1C,x,-16,-1,-16,-1,-2,x,x,x
CCOC(=O)N1CCN(C(=O)C[C@@H]2C[C@@]3(C(=O)OC)CC(C)(C)CC=C3N(CCc3ccc(OC)c(OC)c3)C2=O)CC1,x,x,x,x,1,x,x,x,x
Cc1nn(C(C)C)c(C)c1CN1CCCC(C(=O)c2cccc(OC(C)C)c2)C1 (centres undefined),5,5,59*,4,5,0,17,24,-30
O=C(CCS(=O)(=O)c1ccccc1)Nc1ccccc1N1CCOCC1,0,-5,66*,4,1,0,9,11,-13
COc1ccc(NS(=O)(=O)c2cccc(C(=O)NC3CCN(Cc4ccccc4)CC3)c2)cc1,14,16,57*,33,-2,4,35,10,11
CC1CN(CCOc2cccc(Oc3ccccc3)c2)CC(C)O1 (centres undefined),x,x,52,11,1,-1,14,14,-9
COCCNC(=O)C1CCC(Cn2c(=S)[nH]c3ccccc3c2=O)CC1 (centres undefined),3,-13,-4,13,0,-1,x,x,x
O=C(O)c1ccc(N/N=C/c2ccc3nccnc3c2)cc1,5,27,55*,19,1,1,59*,35*,101*
Cc1ccc(NC(=O)C(c2ccccc2)N2CCN(CC(=O)NC3CC3)CC2)cc1 (centres undefined),-1,x,5,-5,-2,1,x,x,x
CC1CCN(c2ccc3c(c2)S(=O)(=O)c2cccc(C(=O)NC[C@@H]4CCCO4)c2C3=O)CC1,20,x,-9,16,-1,4,x,x,x
CCCCCc1nc2c(=O)n(C)c3ccccc3c2o1,1,-17,76*,-5,0,-1,3,5,-52
